# Measured values published in PubChem BioAssay (NCI).
# The panel holds about 83,000 compounds, 20% with a hit somewhere; the sample as a whole holds those more often.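 Treatment: one concentration, 48 hours, 96-well format. Scoring: percent growth, with anything below 10 considered active.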 Unmarked numbers belong to inactive results. Active and inactive are the calls of the source.
# Test system: HT29 colon
# Test: NCI-60 one-dose screen, 48 h (100 = growth as untreated, 0 = no growth, -100 = all killed)
# Conditions: 10 µM unless noted
row,SMILES,growth
1,Cc1ccc2sc3c(NCCCNCCO)nc4ccccc4c3c(=O)c2c1,-65% (active)
2,NCCOc1ncccc1/C=C1\c2ccccc2-c2ccc(F)cc21,13%
3,CNCCNc1nc2ccccc2c2c(=O)c3cc(OC)ccc3sc12,-33.3% (active)
4,CC(C)c1ccc(S(=O)(=O)NC(=O)NC2CCCC2)cc1,108%
5,COc1cc(/C=C2\CN(C)C/C(=C\c3cc(CN4CCCC4)c(O)c(OC)c3)C2=O)cc(CN2CCCC2)c1O,25.6%
6,Nc1ccccc1-c1ccc(-c2ccc(Cl)cc2)c2c1[nH]c1ccccc12,67.4%
7,O=C(Cn1cc(COc2ncnc3c2cnn3-c2ccccc2)nn1)Nc1ccccn1,110%
8,NCCOc1ccccc1/C=C1\c2ccccc2-c2ccc([N+](=O)[O-])cc21,-59.7% (active)
9,COc1cc(/C(C#N)=C/c2nc3c(N4CCOCC4)nc(Cl)nc3n2C)cc(OC)c1OC,9.95% (active)
10,Cc1ccc2cccc(Oc3ccc(Nc4ncnc5onc(-c6ccccc6)c45)cc3)c2n1,57.2%
11,COC(=O)/C(CCC=C(C)C)=C1\[C@@H](OC(C)=O)C[C@@]2(C)[C@H]1C[C@@H](O)[C@H]1[C@@]3(C)CC[C@H](NCc4ccccc4)[C@@H](C)[C@@H]3CC[C@@]12C,14.8%
12,COc1cc(/C=C/C(=O)c2ccc(Cl)cc2)cc(CN2CCCCC2)c1O,19.4%
13,O=C(/C=C/c1ccc(Cl)cc1)c1ccc(Nc2nc(NCCO)nc(Nc3ccc(Cl)cc3)n2)cc1,30.5%
